In PubChem BioAssay:
The source made the active and inactive calls.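 The calls were made as follows, unless noted: active = inhibition above the screen-wide mean plus 3 SD, about 51%; inactive = the rest.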

Tests used:
[1] = reduced mouse 2C T cell binding to pMHC/ICAM-1 vesicles – MLPCN validation set, flow cytometry, LFA-1/ICAM-1 modulator project, pilot screen (AID 2523;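 active = response below a set limit, under 55% cells CD8-positive and vesicle-bound, and CD8 cells' 90th-percentile brightness under 279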;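 as to vesicle binding response: mean PE anti-B7-1 fluorescence of CD8+ cells relative to row control; 100% = QL9-loaded vesicles with DMSO vehicle in the same plate row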); settings: 2C mouse CD8+ T cells, at 7 µM, stronger effect = lower value; double positive events: measured here: CD8+/vesicle+ event percentage
[2] = biological target: Integrin beta-1 (Homo sapiens) + Integrin alpha-4 (Homo sapiens) (UniProt P13612+P05556); test: alpha4beta1 integrin LIBS antibody binding reduction – U937 cells, HUTS-21 mAb, flow cytometry, validation set, VLA-4 allosteric modulator project, pilot screen (AID 2674;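 active = inhibition above 50%, about 3 SD of the validation set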;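 also: antibody binding induced by the VLA-4 ligand LDV present at three times its Kd; 0% = LDV ligand with antibody and no compound and 100% = antibody without LDV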); settings: HUTS-21 LIBS mAb binding, at 6.7 µM, stronger effect = higher value, binding induced by LDV ligand
Chain of Integrin beta-1 (Homo sapiens) + Integrin alpha-4 (Homo sapiens) (P05556 whole entry, looked up): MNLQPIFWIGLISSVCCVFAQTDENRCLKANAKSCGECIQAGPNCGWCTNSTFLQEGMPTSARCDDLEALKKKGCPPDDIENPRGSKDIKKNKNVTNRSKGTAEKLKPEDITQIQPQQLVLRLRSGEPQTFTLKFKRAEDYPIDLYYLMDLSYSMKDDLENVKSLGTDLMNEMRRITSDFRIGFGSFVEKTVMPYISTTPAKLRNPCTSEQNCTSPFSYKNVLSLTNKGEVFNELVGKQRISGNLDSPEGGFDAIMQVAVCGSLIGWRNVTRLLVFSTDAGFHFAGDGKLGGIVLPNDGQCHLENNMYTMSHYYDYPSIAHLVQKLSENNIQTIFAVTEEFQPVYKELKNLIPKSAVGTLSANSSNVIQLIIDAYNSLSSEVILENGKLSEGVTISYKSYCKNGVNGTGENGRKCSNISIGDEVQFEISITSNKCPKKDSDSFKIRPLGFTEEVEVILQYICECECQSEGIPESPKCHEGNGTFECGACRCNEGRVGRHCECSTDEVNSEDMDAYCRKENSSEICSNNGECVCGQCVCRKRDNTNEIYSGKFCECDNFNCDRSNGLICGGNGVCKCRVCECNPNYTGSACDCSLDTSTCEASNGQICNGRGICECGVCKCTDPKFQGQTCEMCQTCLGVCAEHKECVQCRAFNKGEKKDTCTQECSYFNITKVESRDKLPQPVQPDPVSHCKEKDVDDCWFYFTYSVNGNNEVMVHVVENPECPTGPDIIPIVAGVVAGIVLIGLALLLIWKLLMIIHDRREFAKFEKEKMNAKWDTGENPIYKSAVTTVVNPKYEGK
Chain of Integrin beta-1 (Homo sapiens) + Integrin alpha-4 (Homo sapiens) (P13612 whole entry, looked up): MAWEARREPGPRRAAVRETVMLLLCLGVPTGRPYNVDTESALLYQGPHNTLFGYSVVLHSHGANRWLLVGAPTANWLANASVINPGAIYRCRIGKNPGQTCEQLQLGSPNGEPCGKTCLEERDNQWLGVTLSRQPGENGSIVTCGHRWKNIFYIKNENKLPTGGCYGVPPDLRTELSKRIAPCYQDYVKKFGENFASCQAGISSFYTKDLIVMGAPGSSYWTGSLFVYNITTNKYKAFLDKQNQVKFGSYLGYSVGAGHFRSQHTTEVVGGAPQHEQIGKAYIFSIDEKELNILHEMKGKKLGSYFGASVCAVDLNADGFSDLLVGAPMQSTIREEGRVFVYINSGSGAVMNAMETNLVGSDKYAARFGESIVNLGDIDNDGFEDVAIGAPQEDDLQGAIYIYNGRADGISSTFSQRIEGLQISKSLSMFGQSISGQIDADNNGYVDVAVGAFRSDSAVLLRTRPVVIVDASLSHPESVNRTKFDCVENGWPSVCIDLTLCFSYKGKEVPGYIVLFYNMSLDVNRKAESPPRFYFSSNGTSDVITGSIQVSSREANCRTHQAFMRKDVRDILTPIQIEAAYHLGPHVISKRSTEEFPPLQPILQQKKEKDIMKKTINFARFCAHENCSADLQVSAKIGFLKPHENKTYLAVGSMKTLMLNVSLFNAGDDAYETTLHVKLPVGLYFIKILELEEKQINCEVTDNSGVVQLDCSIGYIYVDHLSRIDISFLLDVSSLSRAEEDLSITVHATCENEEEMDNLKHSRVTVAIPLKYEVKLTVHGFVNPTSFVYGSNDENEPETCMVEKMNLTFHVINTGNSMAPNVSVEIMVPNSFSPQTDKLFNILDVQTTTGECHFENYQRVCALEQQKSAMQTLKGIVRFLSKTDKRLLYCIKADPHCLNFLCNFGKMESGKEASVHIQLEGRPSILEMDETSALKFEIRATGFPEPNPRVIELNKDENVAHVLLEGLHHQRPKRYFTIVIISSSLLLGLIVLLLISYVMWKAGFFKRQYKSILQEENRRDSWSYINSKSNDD

[3] = calorie-restriction mimetic ROS inhibitors, yeast – validation compound set, pilot screen (AID 2706;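 active = superoxide response below 65% of plate, a cut near 3 SD across the whole screen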;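 also: yeast exposed to compound for one week at 30 degrees C before staining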;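 as to superoxide response (% of plate): 100% = mean of all compound wells on the same plate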); settings: S. cerevisiae aging, superoxide DHE fluorescence; at 10 µM, stronger effect = lower value
[4] = biological target: Beta-adrenergic receptor kinase 1 (Homo sapiens) (UniProt P25098); test: GRK2 binders displacing RNA aptamer, biochemical, validation, human GRK2, bead flow cytometry (AID 488806;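 active = aptamer binding inhibition above 30%, about 3 SD of noise from non-fluorescent compounds; inactive = inhibition at or below 30%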); settings: bead-bound GRK2, FAM-aptamer displacement, at 10 µM, stronger effect = higher value
Chain of Beta-adrenergic receptor kinase 1 (Homo sapiens) (P25098 whole entry, looked up): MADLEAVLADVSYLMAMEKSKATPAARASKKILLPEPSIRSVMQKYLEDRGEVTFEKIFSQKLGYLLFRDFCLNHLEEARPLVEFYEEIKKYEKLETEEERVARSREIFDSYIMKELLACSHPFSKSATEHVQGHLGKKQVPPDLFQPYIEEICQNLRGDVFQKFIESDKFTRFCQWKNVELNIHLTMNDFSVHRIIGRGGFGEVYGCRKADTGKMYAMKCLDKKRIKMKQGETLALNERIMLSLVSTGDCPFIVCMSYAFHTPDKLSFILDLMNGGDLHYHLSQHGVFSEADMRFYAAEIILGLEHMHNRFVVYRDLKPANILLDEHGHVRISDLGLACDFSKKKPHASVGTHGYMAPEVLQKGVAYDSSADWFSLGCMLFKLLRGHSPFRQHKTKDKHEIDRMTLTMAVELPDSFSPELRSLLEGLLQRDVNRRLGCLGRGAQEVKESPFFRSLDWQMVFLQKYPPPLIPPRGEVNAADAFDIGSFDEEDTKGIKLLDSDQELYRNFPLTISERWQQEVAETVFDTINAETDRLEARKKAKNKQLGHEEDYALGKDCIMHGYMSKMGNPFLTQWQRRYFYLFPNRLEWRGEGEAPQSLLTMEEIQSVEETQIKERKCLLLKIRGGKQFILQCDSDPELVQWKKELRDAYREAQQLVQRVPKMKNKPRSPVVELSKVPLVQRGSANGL

[5] = biological target: Beta-2 adrenergic receptor (Homo sapiens) (UniProt P07550); test: agonist-induced loss of surface beta2AR – cell-based, FAP fluorogen, flow cytometry, validation set, pilot screen (AID 504459;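 active = percent response above 42, roughly 3 SD of non-fluorescent test compounds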;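 also: agonist-driven loss of surface beta2AR via internalization measured by FAP dye flow cytometry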); settings: Am2.2-beta2AR cells, at 10 µM, stronger effect = higher value
Chain of Beta-2 adrenergic receptor (Homo sapiens) (P07550 whole entry, looked up): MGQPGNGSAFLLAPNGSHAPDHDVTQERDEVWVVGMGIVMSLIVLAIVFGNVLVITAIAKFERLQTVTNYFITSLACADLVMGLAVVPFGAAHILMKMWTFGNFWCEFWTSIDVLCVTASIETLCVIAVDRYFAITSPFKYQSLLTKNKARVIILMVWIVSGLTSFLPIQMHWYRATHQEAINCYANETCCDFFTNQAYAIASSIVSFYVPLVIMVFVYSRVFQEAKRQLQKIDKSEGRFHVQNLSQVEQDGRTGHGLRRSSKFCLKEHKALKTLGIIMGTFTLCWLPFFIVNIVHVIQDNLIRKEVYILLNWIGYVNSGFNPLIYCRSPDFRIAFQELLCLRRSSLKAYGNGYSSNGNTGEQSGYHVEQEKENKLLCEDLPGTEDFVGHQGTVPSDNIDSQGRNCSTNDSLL

[6] = biological target: AP-2 complex subunit beta (Homo sapiens) (UniProt P63010); test: beta-arrestin/AP2 interaction blockers – biochemical, validation set, GST-AP2 beads, flow cytometry, pilot screen (AID 504541;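 active = inhibition above 54%, about 3 SD of non-fluorescent compounds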;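 also: AP2 carries R879A mutation and is captured from E. coli lysate; bead-bound FITC arrestin peptide fluorescence measuring arrestin peptide binding to AP2; 0% = DMSO wells and 100% = excess unlabeled arrestin peptide control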); settings: FITC arrestin peptide, at 10 µM, stronger effect = higher value, AP2 beta2 appendage fragment, R879A mutant
Chain of AP-2 complex subunit beta (Homo sapiens) (P63010 whole entry, looked up, the tested form may be a part, one chain of several): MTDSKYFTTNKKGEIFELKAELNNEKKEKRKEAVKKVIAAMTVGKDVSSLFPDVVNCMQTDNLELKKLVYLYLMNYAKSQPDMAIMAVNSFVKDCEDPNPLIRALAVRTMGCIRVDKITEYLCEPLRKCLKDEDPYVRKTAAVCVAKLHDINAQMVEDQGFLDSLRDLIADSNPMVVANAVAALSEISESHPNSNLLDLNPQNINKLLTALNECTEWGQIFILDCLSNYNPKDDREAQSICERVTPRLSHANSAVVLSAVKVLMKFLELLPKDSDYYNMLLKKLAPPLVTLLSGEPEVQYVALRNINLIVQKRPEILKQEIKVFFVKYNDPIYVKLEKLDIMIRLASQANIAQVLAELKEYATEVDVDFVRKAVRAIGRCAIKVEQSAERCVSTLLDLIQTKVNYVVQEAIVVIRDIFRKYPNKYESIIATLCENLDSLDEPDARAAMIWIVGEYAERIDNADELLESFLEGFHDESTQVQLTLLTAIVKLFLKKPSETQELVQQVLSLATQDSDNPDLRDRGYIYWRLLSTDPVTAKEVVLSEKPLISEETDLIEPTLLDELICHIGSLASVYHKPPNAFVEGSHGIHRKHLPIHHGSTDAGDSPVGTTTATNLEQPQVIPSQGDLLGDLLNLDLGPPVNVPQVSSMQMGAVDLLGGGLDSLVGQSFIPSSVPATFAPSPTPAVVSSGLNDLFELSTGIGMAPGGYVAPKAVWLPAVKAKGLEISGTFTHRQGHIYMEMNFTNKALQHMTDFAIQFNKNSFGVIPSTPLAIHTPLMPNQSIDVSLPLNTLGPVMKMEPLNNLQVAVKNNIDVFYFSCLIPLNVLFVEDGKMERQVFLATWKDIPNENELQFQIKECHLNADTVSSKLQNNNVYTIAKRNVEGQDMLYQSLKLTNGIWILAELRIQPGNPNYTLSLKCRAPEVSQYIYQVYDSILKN

[7] = cytosolic pH regulators acting via V-ATPase – S. cerevisiae, pHLuorin, HTS validation (AID 504600; in the data active = response above about 15%;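 also: plate controls were DMSO for no effect and reference compound for full effect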); settings: V-ATPase proton transport, at 10 µM, stronger effect = higher value
[8] = test system: anti-desmoglein-3 scFv antibody binding to human DSG3; test: blockers of pathogenic pemphigus antibody–desmoglein-3 binding – biochemical, validation compound set, bead-based, flow cytometry, pilot screen (AID 588368;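 active = binding below the plate cutoff, the plate median minus 3 SD, with a reading above zero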;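 also: signal is the median channel fluorescence of bead-bound GFP antibody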); settings: Protein G beads, DSG3-Fc, scFv-GFP binding, at 10 µM, stronger effect = lower value
[9] = Nile Red efflux blockade in pump-expressing yeast – validation compound set, multiplex, phenotypic, pilot screen (AID 588506;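 active = efflux inhibition above 0.42, the validation set average plus 4 SD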;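 also: Nile Red retained in cells so higher fluorescence means more efflux inhibition; 0 = negative control wells and 1 = enniatin B 25 µM full block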); settings: S. cerevisiae pump-expressing triplex, Nile Red efflux flow cytometry; at 10 µM; stronger effect = higher value; the pumps come from Candida albicans
[10] = biological target: ATP-binding cassette sub-family B member 6 (Homo sapiens) (UniProt Q9NP58); test: blockers of ABCB6-driven porphyrin uptake – K562-ABCB6 cells, flow cytometry, validation set, pilot screen (AID 588550); settings: K562-ABCB6 porphyrin accumulation, 1 h, at 10 µM, stronger effect = higher value;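 also: 0% = DMSO wells and 100% = benzethonium chloride 70 µM positive control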
Chain of ATP-binding cassette sub-family B member 6 (Homo sapiens) (Q9NP58 whole entry, looked up): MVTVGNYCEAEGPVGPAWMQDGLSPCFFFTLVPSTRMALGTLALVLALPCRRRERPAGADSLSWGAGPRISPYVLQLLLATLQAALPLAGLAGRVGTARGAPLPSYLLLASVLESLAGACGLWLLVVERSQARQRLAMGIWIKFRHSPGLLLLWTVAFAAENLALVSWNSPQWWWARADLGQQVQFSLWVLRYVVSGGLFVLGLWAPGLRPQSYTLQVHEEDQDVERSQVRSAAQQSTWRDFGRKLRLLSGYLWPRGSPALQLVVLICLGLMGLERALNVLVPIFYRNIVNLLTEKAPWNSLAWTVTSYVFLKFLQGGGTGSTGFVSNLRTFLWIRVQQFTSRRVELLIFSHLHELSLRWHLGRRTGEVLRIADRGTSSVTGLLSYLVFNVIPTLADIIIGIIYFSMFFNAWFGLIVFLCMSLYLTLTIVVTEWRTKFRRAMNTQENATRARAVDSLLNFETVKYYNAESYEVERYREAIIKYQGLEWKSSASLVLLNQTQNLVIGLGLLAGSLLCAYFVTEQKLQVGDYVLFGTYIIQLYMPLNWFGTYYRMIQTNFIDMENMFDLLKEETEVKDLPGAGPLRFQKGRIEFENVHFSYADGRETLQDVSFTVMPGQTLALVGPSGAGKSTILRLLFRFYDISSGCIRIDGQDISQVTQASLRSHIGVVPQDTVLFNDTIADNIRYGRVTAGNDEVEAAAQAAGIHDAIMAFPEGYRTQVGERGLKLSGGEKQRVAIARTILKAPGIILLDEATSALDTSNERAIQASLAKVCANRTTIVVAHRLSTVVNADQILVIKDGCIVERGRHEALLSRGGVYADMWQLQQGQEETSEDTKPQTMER

[11] = AML differentiation inducers, ER-HoxA9 marrow cells – cell-based, GFP/MAC1 double positive, flow cytometry, validation set, primary screen (AID 588685;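 active = differentiation response of at least 50%, scaled between solvent and reference control, from cells with both markers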;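 also: compound exposure lasts four days before antibody staining and flow analysis; 0% = DMSO wells and 100% = 5 µM fulvestrant positive control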); settings: stronger effect = higher value, normalized: vehicle 0, fulvestrant 100

SMILES	double positive events [1] [%]	vesicle binding response [1]	inhibition [2]	superoxide response (% of plate) [3]	aptamer binding inhibition [4]	response [5]	inhibition [6]	response [7]	binding (% of control) [8]	efflux inhibition (fraction of control) [9]	inhibition [10]	differentiation response [11]	outcome [3]
COc1ccc(C(=O)Nc2nc3ccccc3c(=O)[nH]2)cc1	65.5	352% (inactive)	3.67% (inactive)	84.4% (inactive)	0% (inactive)	37.4% (inactive)	4.94% (inactive)	-8.54% (inactive)	99.1% (inactive)	-0.03 (inactive)	4% (inactive)	0% (inactive)	–
O=C(NCc1ccccc1Cl)NC(=O)c1ccccc1	62	221% (inactive)	6.46% (inactive)	115% (inactive)	4% (inactive)	0.79% (inactive)	8.1% (inactive)	-5.42% (inactive)	98.7% (inactive)	0.19 (inactive)	7% (inactive)	1.64% (inactive)	–
CCN1C(=O)C(CC(=O)Nc2ccc(F)cc2)N(Cc2ccc3c(c2)OCO3)C1=S (stereo unspecified)	56.3	124% (inactive)	7.76% (inactive)	101% (inactive)	0% (inactive)	22.9% (inactive)	-7.91% (inactive)	0.48% (inactive)	107% (inactive)	0.44 (active)	4% (inactive)	58.4% (active)	–
CC(C)=CCCC(C)CN1CCC(N2CCC(C(=O)N3CCCC3)CC2)CC1 (stereo unspecified)	66.5	278% (inactive)	-11.3% (inactive)	93.3% (inactive)	-12% (inactive)	35% (inactive)	-10.9% (inactive)	-0.07% (inactive)	106% (inactive)	-0.03 (inactive)	5% (inactive)	-7.2% (inactive)	–
COc1cc(OC)c(C2C(C#N)=C(N)OC3=C2C(=O)CC(C)(C)C3)cc1OC (stereo unspecified)	59.9	137% (inactive)	5.61% (inactive)	109% (inactive)	2% (inactive)	10.6% (inactive)	5.17% (inactive)	-1.86% (inactive)	102% (inactive)	-0.38 (inactive)	13% (inactive)	-11.9% (inactive)	–
C=CCc1ccc(OCC(O)COc2ccc(CC=C)cc2OC)c(OC)c1	58.6	140% (inactive)	7.76% (inactive)	104% (inactive)	-1% (inactive)	7.14% (inactive)	3.97% (inactive)	2.47% (inactive)	104% (inactive)	0.4 (inactive)	4% (inactive)	50.4% (active)	–
Nc1cccc2nc3ccccc3cc12	60.9	235% (inactive)	9.1% (inactive)	113% (inactive)	3% (inactive)	2.19% (inactive)	2.41% (inactive)	-17.4% (inactive)	102% (inactive)	-0.04 (inactive)	2% (inactive)	-6.96% (inactive)	–
O=C(c1ccccc1F)c1cc2c(cc1[N+](=O)[O-])OCCO2	63	163% (inactive)	15% (inactive)	107% (inactive)	3% (inactive)	24.6% (inactive)	-6.21% (inactive)	1.51% (inactive)	105% (inactive)	-0.19 (inactive)	7% (inactive)	-1.65% (inactive)	–
OC(COCc1ccccc1)CN1CCN(Cc2ccc3c(c2)OCO3)CC1 (stereo unspecified)	59.4	189% (inactive)	7.76% (inactive)	110% (inactive)	2% (inactive)	4.46% (inactive)	-4.35% (inactive)	4.61% (inactive)	97.8% (inactive)	-0.21 (inactive)	4% (inactive)	8.8% (inactive)	–
COc1ccc(CN(CCC(c2ccc(F)cc2)C2CCOC(C)(C)C2)C(=O)c2ccco2)cc1 (stereo unspecified)	59.4	144% (inactive)	-8.62% (inactive)	104% (inactive)	5% (inactive)	22.1% (inactive)	-11.3% (inactive)	1.03% (inactive)	101% (inactive)	0.12 (inactive)	3% (inactive)	-13.6% (inactive)	–
CC(=O)Nc1cc(O)cc(O)c1	60.5	189% (inactive)	11.9% (inactive)	99.3% (inactive)	-2% (inactive)	-0.41% (inactive)	0.4% (inactive)	-0.22% (inactive)	106% (inactive)	-0.06 (inactive)	6% (inactive)	69.6% (active)	–
COc1ccc2c(c1OC)C(=O)NC(C)=C(C(=O)OC(C)(C)C)C2O (stereo unspecified)	62.8	192% (inactive)	5.03% (inactive)	97.2% (inactive)	4% (inactive)	7.52% (inactive)	-5.16% (inactive)	1.16% (inactive)	103% (inactive)	0.01 (inactive)	7% (inactive)	56.8% (active)	–
COc1ccc(C(=O)[C@H]2[C@H]3C(=O)N(c4ccccc4)C(=O)[C@H]3C3C=CC=NN32)cc1 (stereo partly specified)	62.9	227% (inactive)	-7.79% (inactive)	96.9% (inactive)	3% (inactive)	0.22% (inactive)	28.5% (inactive)	-6.05% (inactive)	99.8% (inactive)	0.01 (inactive)	-9% (inactive)	-8.96% (inactive)	–
CC[N+](C)(C)Cc1ccccc1Br	63.8	185% (inactive)	8.25% (inactive)	96.2% (inactive)	4% (inactive)	-19.8% (inactive)	-11.2% (inactive)	-30.5% (inactive)	102% (inactive)	0 (inactive)	2% (inactive)	-11.9% (inactive)	–
Cn1c(=O)c2c(nc(SCCN3CCCCC3)n2C)n(C)c1=O	61.5	176% (inactive)	-0.27% (inactive)	85.5% (inactive)	-3% (inactive)	-25.4% (inactive)	-6.3% (inactive)	1.6% (inactive)	110% (inactive)	-0.13 (inactive)	-2% (inactive)	-11.9% (inactive)	–
COCc1cc(=O)[nH]c(Nc2nc3ccccc3o2)n1	62.6	117% (inactive)	-7.93% (inactive)	86.3% (inactive)	3% (inactive)	-16.5% (inactive)	-0.3% (inactive)	6.3% (inactive)	108% (inactive)	0 (inactive)	4% (inactive)	6.83% (inactive)	–
COc1ccc(Cl)cc1C(=O)NCCc1ccc(S(=O)(=O)NC(=O)NC2CCCCC2)cc1	60.4	155% (inactive)	-10.5% (inactive)	114% (inactive)	4% (inactive)	-18.8% (inactive)	3.88% (inactive)	-2.06% (inactive)	101% (inactive)	-0.28 (inactive)	8% (inactive)	-10.4% (inactive)	–
COc1ccc(O)c(N)c1	70.2	381% (inactive)	-22.3% (inactive)	104% (inactive)	5% (inactive)	76.4% (active)	20.1% (inactive)	3.74% (inactive)	99.1% (inactive)	-0.1 (inactive)	7% (inactive)	-0.8% (inactive)	–
Cc1nnc(SCC(=O)N2CCCC(C(=O)c3ccc(Cl)cc3)C2)o1 (stereo unspecified)	71.9	299% (inactive)	2.3% (inactive)	95.6% (inactive)	1% (inactive)	-7.42% (inactive)	-3.16% (inactive)	2.16% (inactive)	105% (inactive)	0.3 (inactive)	3% (inactive)	-13.6% (inactive)	–
CC(C)c1ccc2[nH]c3c(c2c1)CCCC3=O	59.4	113% (inactive)	4.27% (inactive)	97.7% (inactive)	2% (inactive)	11.3% (inactive)	0.1% (inactive)	1.31% (inactive)	102% (inactive)	0.04 (inactive)	27% (inactive)	-1.65% (inactive)	–
CC(=O)CCc1oc2ccccc2c1-c1ccccc1	62.1	172% (inactive)	0.59% (inactive)	–	-3% (inactive)	-37.7% (inactive)	-8% (inactive)	-1.06% (inactive)	108% (inactive)	0.12 (inactive)	7% (inactive)	-1.05% (inactive)	inactive
CCN(CC)CCN1C(=O)C(=O)/C(=C(/O)c2c(C)[nH]c(C(=O)OC)c2C)C1c1cccnc1 (stereo unspecified)	60.5	235% (inactive)	-19.5% (inactive)	95.2% (inactive)	4% (inactive)	13.3% (inactive)	0.35% (inactive)	-2.49% (inactive)	103% (inactive)	0.05 (inactive)	9% (inactive)	-12% (inactive)	–
Fc1cc(F)cc(NC(=S)NCCCN2CCOCC2)c1	59.3	214% (inactive)	5.69% (inactive)	80.8% (inactive)	-5% (inactive)	-24.3% (inactive)	-3.24% (inactive)	4.35% (inactive)	107% (inactive)	-0.13 (inactive)	2% (inactive)	0.92% (inactive)	–
CC1(C)O[C@@H]2C[C@H]3[C@@H]4CCC5=CC(=O)C=C[C@]5(C)[C@@]4(F)[C@@H](O)C[C@]3(C)[C@]2(C(=O)CO)O1	61.2	123% (inactive)	0.25% (inactive)	91.8% (inactive)	-1% (inactive)	10.2% (inactive)	-3.89% (inactive)	-1.77% (inactive)	107% (inactive)	-0.22 (inactive)	2% (inactive)	40.8% (inactive)	–
CN1[C@@H](CC(=O)c2ccccc2)CCC[C@H]1C[C@H](O)c1ccccc1	61.3	176% (inactive)	6.4% (inactive)	93.3% (inactive)	4% (inactive)	12.9% (inactive)	-9.53% (inactive)	3.14% (inactive)	103% (inactive)	-0.06 (inactive)	3% (inactive)	-0.8% (inactive)	–
O=C(O)CCn1c(=S)n(CCC(=O)O)c2ccccc21	53.4	162% (inactive)	8.15% (inactive)	112% (inactive)	4% (inactive)	–	4.52% (inactive)	-0.83% (inactive)	101% (inactive)	-0.05 (inactive)	5% (inactive)	-6.66% (inactive)	–
